# DT40 TDP1 CPT = DT40-hTDP1 cell growth loss with CPT | hit rate 12% among 420,000 | Potency, µM (titrated, usually from 46.2 µM), for inactives: at the highest dose activity change, negative = growth inhibition, actives largely listed as inhibitors | chicken DT40 Tdp1-/-;hTDP1 cells + 20 nM CPT, ATP luminescence, 48 h; note: potency is the fitted concentration of half-maximal effect; nearly all actives have a fitted effect of over 55% in size
#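 Chicken DT40 Tdp1-/- cells stably complemented with human TDP1 were seeded at 400 cells/well in medium containing 20 nM camptothecin, exposed to pin-transferred compounds, and grown at 37 °C for at least 48 hr. Viability was read as ATP luminescence.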
# 12-LOX inh = inhibitors of human 12S-lipoxygenase ALOX12. purified 12hLO, xylenol orange hydroperoxide absorbance. P18054. Potency, µM (doses to about 108 µM), for inactives: at the highest dose activity change, negative = inhibition, actives largely listed as inhibitors. hit rate 1.1% among 580,000; note: potency is the fitted concentration of half-maximal effect
# Target sequence (P18054 whole entry, looked up): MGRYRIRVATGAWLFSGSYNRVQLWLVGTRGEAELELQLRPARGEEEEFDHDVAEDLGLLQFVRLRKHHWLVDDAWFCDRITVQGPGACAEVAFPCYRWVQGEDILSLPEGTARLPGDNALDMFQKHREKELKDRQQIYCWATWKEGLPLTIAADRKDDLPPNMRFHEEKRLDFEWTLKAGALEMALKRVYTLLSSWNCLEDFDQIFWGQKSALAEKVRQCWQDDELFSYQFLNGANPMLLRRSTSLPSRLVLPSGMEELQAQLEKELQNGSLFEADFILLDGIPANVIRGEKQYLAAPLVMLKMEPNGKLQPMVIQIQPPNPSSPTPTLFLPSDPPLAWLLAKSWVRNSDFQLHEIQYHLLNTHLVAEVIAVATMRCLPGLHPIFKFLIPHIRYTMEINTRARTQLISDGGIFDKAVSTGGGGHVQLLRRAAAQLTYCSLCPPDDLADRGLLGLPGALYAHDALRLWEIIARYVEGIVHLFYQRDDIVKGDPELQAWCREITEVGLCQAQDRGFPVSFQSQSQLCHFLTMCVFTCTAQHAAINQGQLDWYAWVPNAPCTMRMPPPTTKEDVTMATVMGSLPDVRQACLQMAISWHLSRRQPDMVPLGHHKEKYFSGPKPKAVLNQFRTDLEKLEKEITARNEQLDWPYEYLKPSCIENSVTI
#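 Purified human 12hLO at 150 nM in 25 mM Hepes, 0.01% Triton X-100, pH 7.0, preincubated 15 min at room temperature with compound. Reaction started with 40 uM arachidonic acid, 30 min at room temperature. Hydroperoxide measured by Fe-xylenol orange, 573/405 nm absorbance ratio.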
# IL1B secr inh = blocks inflammasome-driven IL-1 beta release; hit rate 4.7% among 360,000; AID 743279; THP-1 LPS/ATP IL-1B secretion, AlphaLISA, 16 h; hits give low values; activity change, % at 57.5 µM; in the data active = activity change below about -50%; inconclusive = mostly about -30% to -49%
#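 THP-1 cells pretreated 1 hr with compounds (up to 57.5 uM final), then stimulated with LPS (250 ng/mL final) plus ATP (1.25 mM final); secreted IL-1B measured by AlphaLISA after 16 hr, decreased signal indicating inhibition.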
# HT1080-NT tox = kills 2HG-producing HT-1080-NT fibrosarcoma cells; hit rate 1.6% among 360,000; HT-1080-NT fibrosarcoma viability, CellTiter-Glo ATP luminescence, 48 h; Potency, µM (titrated, usually from 46.1 µM), for inactives: at the top dose activity, negative = less viability, most hits filed as cytotoxic; AID 686970;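 note: NT is the 2HG producing partner of a matched IDH1 knockdown line; potency is the fitted concentration of half-maximal effect; 0% = DMSO-treated cells and -100% = media-only wells without cells; nearly all actives have a fitted effect of over 55% in size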
#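 HT-1080-NT fibrosarcoma cells (2HG-overproducing), 750 cells/well in RPMI with 5% FBS, dosed after 2 h and incubated 48 h at 37C. CellTiter-Glo luminescence normalized to DMSO and no-cell wells; concentration-response curves fitted and classed.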
# TDP1 cell noCPT = qHTS for Inhibitors of human tyrosyl-DNA phosphodiesterase 1 (TDP1): qHTS in cells in absence of CPT; DT40 Tdp1-/- hTDP1 cells, no CPT, ATP luminescence, 48 h; Potency, µM (top dose mostly 46.2 µM), without a hit: at the top dose activity change, negative = growth inhibition, actives largely listed as inhibitors; hit rate 15% among 420,000; AID 686978, 2013; note: potency is the fitted concentration of half-maximal effect; nearly all actives have a fitted effect of over 55% in size
#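 Growth of hTDP1-complemented DT40 Tdp1-knockout cells is measured by ATP luminescence after at least 48 hr compound exposure at 37 °C, with DMSO substituting for the 20 nM CPT used in the parallel screen.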
# HT1080 IDH1KD tx = toxicity to HT-1080 IDH1 knockdown cells (counter line). HT-1080 IDH1 knockdown viability, ATP luminescence, 48 h. Potency, µM (doses to about 46.1 µM), for the others: at the top dose activity, negative = toxicity, most hits filed as cytotoxic. hit rate 2% among 360,000;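 note: potency is the fitted concentration of half-maximal effect; 0% = DMSO wells and -100% = cell-free medium wells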
#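 Cytotoxicity counter-line: IDH1KD HT-1080, 48 h, CellTiter-Glo. Curves classed by r2, magnitude and activity.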
# * hit, by the source's call; ? = inconclusive; . = no result shown; [ ] = dose if it differs, or a comment. The full list was thinned out, with hits kept by preference. Unless noted, calls come from the whole dose curve; as a rule, active = well fitted curve in the direction sought with a large enough effect; inconclusive = small, poorly fitted or top-dose-only effect, or another doubt; inactive = no such curve, though single readings can be large; an effect the other way counts as inactive or inconclusive. Unless noted, % is set by controls: 0 for no effect and ±100 for the full control effect.
SMILES,DT40 TDP1 CPT,12-LOX inh,IL1B secr inh,HT1080-NT tox,TDP1 cell noCPT,HT1080 IDH1KD tx
Cc1ccc(-c2nc(C)sc2CC(=O)Nc2cccc(C)c2C)cc1,?,-17.7%,0.0,9.4%,?,-0.6%
Cc1cccc(C)c1NC(=O)C(c1ccc(-c2ccccc2)cc1)n1c(=O)c(-c2ccco2)nc2ccccc21 (stereo not drawn),?,12.6µM*,9.3,-26.9%,?,-19.8%
Cc1ccc(Nc2c(-c3ccc(C)cc3)nc3ccc(C)cn23)cc1,?,-25.1%,.,.,?,.
O=C1c2cccc3c([N+](=O)[O-])ccc(c23)C(=O)N1O,2.06µM*,-11.1%,-2.0,?,2.31µM*,?
CCO[C@@H]1OC(C(=O)NCc2ccccc2)=C[C@H](c2cn(C(C)=O)c3ccccc23)[C@H]1CCCO,?,?,-53.5*,-2.4%,18.4µM*,-5.8%
Cc1ccc(Cn2ncc(Cl)c(Cl)c2=O)cc1,5.17µM*,0.1%,-102.6*,?,3.26µM*,?
O=C(CN1CCN(c2ccccc2F)CC1)Nc1ncc2c(n1)CCCC2=O,.,-40.3%,.,.,.,.
CCN1CCN(Cc2ccc(NC(=O)c3ccc(C)c(NC(=O)C4=NN(c5ccccc5)C(=O)C4)c3)cc2C(F)(F)F)CC1,?,?,16.5,-8.0%,?,-0.1%
CCOc1ccc2oc(=O)cc(CN3CCN(c4ccccc4)CC3)c2c1,?,-28.8%,.,.,?,.
COc1cc(NC(=O)C2(Cc3ccccc3)CCCCC(=O)N2)cc(OC)c1 (stereo not drawn),.,39.0%,.,.,.,.
CCOc1ccc(CCNC(=O)c2ccc(CSCc3ccccc3C)o2)cc1OCC,16.4µM*,-25.8%,.,.,16.4µM*,.
COc1ccc(N2CCN(CCC(N)=O)CC2)cc1,2.3%,-15.4%,3.0,6.2%,-1.9%,-0.4%[9.24 µM]
O=C(c1ccc(F)cc1Cl)N1CCN(C(=O)c2nnn3c2COC(c2ccccc2)C3)CC1 (stereo not drawn),.,15.6%,.,.,.,.
O=C1CCCc2c([nH]c3ccc(C4CCCCC4)cc23)C1,.,6.0%,.,.,.,.
O=C(NCCC1=CCCCC1)c1ccc(F)c(S(=O)(=O)N2CCOCC2)c1,-23.5%,0.0%,29.4,16.2%,?,1.1%
Cn1c(=O)c2c(ncn2CCC(=O)NCC2CCCCC2)n(C)c1=O,.,7.4%,.,.,.,.
CC(C)(C)c1ccc(OCc2ccc(C(=O)N/N=C/c3ccc(O)c(O)c3)cc2)cc1,1.3µM*,?,123.9,25.9µM*,1.46µM*,?
O=C(/C=C/c1ccc(F)cc1)NC(=S)NNC(=O)c1cnccn1,3.66µM*,0.0%,78.0,-14.1%,3.26µM*,-19.4%
COC(=O)c1c(-c2ccc(S(C)(=O)=O)cc2)sc2cc(OC)ccc12,?,3.4%,-19.6,-1.7%,20.6µM*,-19.4%
COc1cccc(N(C(=O)Cn2nnc(-c3ccc(Cl)cc3)n2)C(C(=O)NCC2CCCO2)c2ccc(C)cc2)c1 (stereo not drawn),16.4µM*,-4.6%,-9.2,0.0%,20.6µM*,4.6%
CC(C)CC1=NN2C(=N)/C(=C\c3coc4ccccc4c3=O)C(=O)N=C2S1,?,?,20.8,4.1%,0.0%,-0.1%
CCC(C)NC(=O)c1sc2nc(C)c(C(=O)Nc3ccc(C)cc3C)c(-c3ccccc3Cl)c2c1N (stereo not drawn),14.6µM*,8.5%,.,.,?,.
CCOC(=O)c1cc(-c2ccc(OC)cc2F)nc2c1c(C)nn2CCC#N,?,16.2%,-50.0*,7.5%,?,-0.7%
COC(=O)CC1Oc2ccc(Cl)cc2-n2cc(-c3ccc(F)cc3)nc21 (stereo not drawn),-14.3%,-21.5%,.,.,-18.0%,.
CC#CC#Cc1cccc(=O)o1,?,-11.9%,-74.9*,?,?,20.6µM*
CCOC(=O)N1CCN(C(=O)C2CCCN(S(=O)(=O)c3ccc(OCC)cc3)C2)CC1 (stereo not drawn),?,0.0%,12.2,-8.6%,16.4µM*,-11.5%
COc1ccccc1C(=O)NC(=O)COC(=O)CCS(=O)(=O)c1ccc(C)cc1,-17.8%,?,-1.7,12.3%,-0.2%,7.9%

# Assay outcomes as filed in PubChem.
